Source: PubChem
A selection: hits, their analogues and other compounds. The true share with any hit is near 1.3%.
Rango-impB inh = inhibitors of Rango-importin beta complex formation | Rango CFP/YFP FRET sensor + importin beta, 45 min | Potency, µM (series often up to 92.2 µM) | hit rate 0.031% among 340,000 | AID 540263; also: nearly all actives have a fitted effect of over 15% in size
Target sequence (Q14974 whole entry, looked up): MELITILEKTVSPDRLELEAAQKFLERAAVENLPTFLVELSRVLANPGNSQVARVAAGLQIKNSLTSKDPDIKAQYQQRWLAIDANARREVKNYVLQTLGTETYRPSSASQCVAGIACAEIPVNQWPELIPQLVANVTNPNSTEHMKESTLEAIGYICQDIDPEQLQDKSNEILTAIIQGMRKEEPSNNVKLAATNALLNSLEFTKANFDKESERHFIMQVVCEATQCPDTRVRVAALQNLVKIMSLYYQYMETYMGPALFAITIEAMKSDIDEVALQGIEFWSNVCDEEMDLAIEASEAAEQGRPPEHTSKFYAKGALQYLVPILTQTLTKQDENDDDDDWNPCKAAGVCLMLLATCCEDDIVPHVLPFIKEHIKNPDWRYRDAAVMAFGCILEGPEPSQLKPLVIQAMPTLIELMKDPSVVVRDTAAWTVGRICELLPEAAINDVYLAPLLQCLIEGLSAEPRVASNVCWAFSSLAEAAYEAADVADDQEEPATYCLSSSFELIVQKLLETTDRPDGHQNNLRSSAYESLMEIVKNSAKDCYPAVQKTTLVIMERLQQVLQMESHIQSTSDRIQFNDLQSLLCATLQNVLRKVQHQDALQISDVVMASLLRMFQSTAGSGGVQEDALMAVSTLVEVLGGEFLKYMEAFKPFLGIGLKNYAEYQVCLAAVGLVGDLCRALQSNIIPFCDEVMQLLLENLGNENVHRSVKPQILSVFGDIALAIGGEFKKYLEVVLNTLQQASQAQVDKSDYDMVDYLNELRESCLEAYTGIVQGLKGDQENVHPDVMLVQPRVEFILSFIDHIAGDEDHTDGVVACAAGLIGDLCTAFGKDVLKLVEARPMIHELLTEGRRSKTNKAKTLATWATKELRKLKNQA
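FRET biosensor Rango (snurportin 1 IBB between N-terminal EYFP and C-terminal Cerulean), 50 nM in PBS/1 mM DTT/0.02% Tween-20/0.1% BSA, preincubated 5 min RT with compound; 0.125 microM importin beta added, 45 min RT, CFP/YFP FRET ratio read.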
KCNH2 WT inh = inhibitors of human wildtype KCNH2 potassium channel | U2OS, BacMam KCNH2, thallium flux FluxOr; active compounds read low | activity change, % at 1.84 µM | AID 720551 | hit rate 0.37% among 340,000 | Q12809;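 active = maximum activity change below -70%; inconclusive = maximum activity change between -70% and -50%; inactive = maximum activity change above -50%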
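U2OS cells were transduced with wild-type KCNH2 virus (2.03 x 10^8 / mL) for 4 h at room temperature, then cultured overnight at 37 C. Thallium flux was read with FluxOr dye. Rate constants were normalized to DMSO controls.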
Rango release inh = prevents RanGTP from dissociating the Rango-importin beta complex; Potency, µM (titrated, usually from 46.1 µM); Biochemical FRET Rango-importin beta, RanGTP-induced dissociation; hit rate 0.071% among 340,000; O95149+P62826; AID 540253; also: nearly all actives have a fitted effect of over 45% in size
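FRET read at 45 min, room temperature: inhibitors block the CFP/YFP signal rise when RanGTP (0.6 uM Ran, 2 mM GTP, 0.2 uM RCC1) frees Rango (0.1 uM) from importin beta (0.25 uM). Pre-read after 5 min compound exposure flags interference.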
KCNH2 3.1 block = KCNH2 3.1 (human) potassium channel inhibition. hit rate 0.95% among 340,000. U2OS KCNH2 3.1, thallium flux FluxOr; active compounds read low. AID 720553. activity change, % (tested at about 1.8 µM);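 active = maximum activity change below -70%; inconclusive = maximum activity change from -70% to -50%; inactive = maximum activity change above -50%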;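 also: thallium influx rate constant from kinetic fluorescence after stimulation buffer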
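Channel expression came from 3.1 mutant virus (1.77 x 10^8 /mL) applied to suspended U2OS cells for 4 h. Flux was tracked with FluxOr dye plus Red40 quencher, and kinetic rate constants normalized to controls.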
Each line names hits and unclear results; the compound was inactive in the other large screens; [ ] = dose if it differs, or a comment. Unless noted, calls follow the shape of the full dose curve.

Cc1cccc(NC(=O)CCN2CCN(C/C=C/c3ccccc3)CC2)c1	KCNH2 3.1 block -91
CC(NC(=O)CNC(=O)c1cccs1)c1cccc(C(F)(F)F)c1 (centres undefined)	none
CCCCc1ccc(NC(=O)C(=O)NCCN2CCN(Cc3ccc([N+](=O)[O-])cc3)CC2)cc1	KCNH2 WT inh -245, KCNH2 3.1 block -169
Cc1ccc(/C=C2/SC(=S)N(CCCC(=O)Nc3cc([N+](=O)[O-])ccc3O)C2=O)cc1	KCNH2 3.1 block -83
CCS(=O)(=O)Nc1ccc(C2=NN(S(=O)(=O)CC)C(c3cccs3)C2)cc1 (centres undefined)	none
Cn1cc(CN2CCN(Cc3ccccc3)CC2)c(-c2cccc(Cl)c2)n1	KCNH2 3.1 block -99
C[C@@H](CN1C(=O)C(=O)NC[C@@H]1C)NC(=O)CC12CC3CC(CC(C3)C1)C2	none
COc1cc(NC(=O)C2CSC3(C)CCC(=O)N23)c(OC)cc1Cl (centres undefined)	none
Cc1cccc(N2CCN(S(=O)(=O)c3ccc4c(c3)OCCO4)CC2)c1C	Rango-impB inh inconclusive, Rango release inh 18.4µM[inhibitor]
CN(CC1CCN(CCc2cccc(C(F)(F)F)c2)CC1)C(=O)c1ccc(F)cc1	KCNH2 WT inh inconclusive, KCNH2 3.1 block -79
O=[N+]([O-])c1ccc(N/N=C\c2cccnc2)nc1	KCNH2 3.1 block -94.6 (no result: KCNH2 WT inh)
NS(=O)(=O)c1cccc(NC(=O)COC(=O)CCC(=O)c2cccs2)c1	KCNH2 3.1 block -71
CC(=O)Nc1sc(N/N=C/c2ccccc2)nc1-c1ccc(C)cc1	none
COc1ccc(Cl)cc1NC(=O)CCCn1c(=O)c2cccn2c2cccnc21	none (no result: Rango-impB inh, Rango release inh)
O=C(Nc1nc(-c2ccc3c(c2)OCCO3)cs1)c1ccc(Br)o1	KCNH2 3.1 block -74.0 (no result: Rango-impB inh, Rango release inh)
CCOC(=O)C1(CCCc2ccccc2)CCN(CCCn2cccn2)CC1	KCNH2 WT inh -131, Rango release inh inconclusive, KCNH2 3.1 block -111
COc1ccc(C(=O)Nc2c(N)nc[nH]c2=O)cc1	none
CCN(c1ccccc1)S(=O)(=O)c1cccc(C(=O)NCCOc2ccccc2OC)c1	none
CC(=O)Oc1ccccc1C1C[C@]2(C)CC(=O)NC2N1C(C)=O (some centres undefined)	Rango release inh inconclusive, KCNH2 3.1 block -107
Cc1c(C(=O)NC(C)c2ccncc2)oc2ccccc12 (centres undefined)	KCNH2 3.1 block -109
OC(COC(c1ccc(F)cc1)c1ccc(F)cc1)CN1CCCC1 (centres undefined)	Rango release inh inconclusive, KCNH2 3.1 block -83
CCCCC(CC)C(=O)Nc1cc(C(=O)NCCC)ccc1N1CCC2(CC1)CC(c1ccccc1)=NO2 (centres undefined)	KCNH2 WT inh -109, KCNH2 3.1 block -94
COC(=O)C1=CN(Cc2ccccc2)C=C(C(=O)OC)C1c1ccc(OC)c(OC)c1	Rango-impB inh inconclusive, Rango release inh 13µM
Cc1nnc(SCC(=O)NNC(=O)c2ccccc2)n1N	none
CCn1cc(C(=O)Nc2ccc(Cl)cc2Cl)cn1	none
COC(=O)C(Cc1ccc(O)cc1)NC(=O)NC12CC3CC(CC(C3)C1)C2 (centres undefined)	none
Cc1ccc(N2CCN(C(=O)c3cn(CC4CCCCC4)nn3)C(C)C2)cc1 (centres undefined)	KCNH2 3.1 block -71
CCN(C(=O)c1ccc(=O)[nH]c1)c1c(N)n(Cc2ccccc2)c(=O)[nH]c1=O	none
O=C(CN1CCN(C/C=C/c2ccccc2)CC1)Nc1ccccc1C(=O)NC1CC1	KCNH2 WT inh -91, KCNH2 3.1 block -112
Cc1cc2nc(SCC(=O)Nc3ccccc3C(=O)O)[nH]c2cc1C	KCNH2 3.1 block -138
CC(=O)c1c(C)[nH]c(C(=O)N2CCN(C(=O)c3ccco3)CC2)c1C	KCNH2 3.1 block -211.2
O=S(=O)(c1cccc(-n2cnnn2)c1)N1CCOCC1	none
COc1cc(/C=N/NC(=O)C(=O)/C=C2\NC3(CCCC3)Cc3ccccc32)ccc1O	none
CCCNC(=O)c1ccc(N2CCC3(CC2)CC(c2ccccc2)=NO3)c(NC(=O)c2ccco2)c1	Rango-impB inh inconclusive, KCNH2 WT inh inconclusive
O=S(=O)(c1ccccc1)N1CCN(Cc2c(O)ccc3ccccc23)CC1	none
CCN(CC)C(=O)C1=C(C)N(CCCN2CCCC2=O)C(=O)C(CC(=O)NCCCN(C)C)C1 (centres undefined)	none (no result: Rango-impB inh, Rango release inh)
O=C(NCCc1ccccc1)C(=O)N/N=C/c1ccc2c(c1)OCO2	none
CC(NCc1cccc(OCc2ccccc2)c1)C(O)c1ccccc1 (centres undefined)	KCNH2 3.1 block -148.4
Cn1cc(C(=O)c2ccc(Cl)cc2Cl)cc1C(=O)N/N=C(\N)COc1ccc(Cl)cc1	KCNH2 3.1 block -73
CN(C(=S)NC(=O)c1ccc(Cl)cc1)C1CCCCC1	KCNH2 WT inh -74
N#C/C(=C(/O)CCl)c1nc2ccccc2[nH]1	Rango-impB inh inconclusive, Rango release inh 13µM
Cc1csc(NC(=O)CSc2nc(=O)n(CCN(C)C)c3c2CCCC3)n1	none
CC(=O)Oc1ccccc1C(=O)O	none
CCOc1cc(C(=O)NCCc2ccc(S(N)(=O)=O)cc2)cc(OCC)c1OCC	KCNH2 3.1 block -90
O=C(COC(=O)c1ccccc1OCc1ccccc1Cl)NCC1CCCO1 (centres undefined)	none
c1ccc(Cn2c(CNc3nc4ccccc4n3CCN3CCOCC3)nc3ccccc32)cc1	KCNH2 3.1 block -85.2
CCc1cc2c3c(c(=O)oc2cc1OC(C)C(=O)O)CCCC3 (centres undefined)	none
CC[C@]12CCCN3CCc4c(n(c5ccccc45)[C@@](O)(C(=O)OC)C1)[C@@H]32	KCNH2 3.1 block -103
Nc1cccc(-c2c[nH]c3ncc(-c4cccnc4)cc23)c1	none
O=C1C(=O)N(c2ccccn2)C(c2cccc(F)c2)/C1=C(/O)c1ccccc1 (centres undefined)	KCNH2 3.1 block -102
O=C(CCN1CCN(C/C=C/c2ccccc2)CC1)Nc1ccccc1	KCNH2 3.1 block -80
COc1cc(OC)c(N2CC(C(=O)NCCC3=CCCCC3)CC2=O)cc1Cl (centres undefined)	none
c1ccc(Oc2nc(N3CCOCC3)nc(N3CCOCC3)n2)cc1	none
CC(C)Oc1ccc(OCCCN2CCCCCC2)cc1	none
CN(C)CCn1cnc2c1c(=O)[nH]c(=O)n2Cc1ccccc1	KCNH2 WT inh -252
Cc1ccc(N2C(=O)c3cccc4c([N+](=O)[O-])ccc(c34)C2=O)c2cccnc12	Rango-impB inh inconclusive, Rango release inh inconclusive, KCNH2 3.1 block -98
COc1ccc(Cl)cc1CC=NNC(=O)c1cccc(C)c1O	none
O=[N+]([O-])c1ccc(OCCCOc2cccc3cccnc23)cc1	Rango-impB inh inconclusive, KCNH2 3.1 block -80
Cc1oc(-c2ccc(Cl)cc2)nc1CN1CCC(C(=O)N2CCN(Cc3ccccc3)CC2)CC1	none
COc1ccc(S(=O)(=O)N2CCCCCC2)cc1C(=O)N(C)CC(=O)Nc1ccccc1C(F)(F)F	none
COc1ccccc1/C=C/CN1CCCC(CO)(CCc2ccccc2)C1 (centres undefined)	KCNH2 3.1 block -75
CC(=O)Nc1ccc(C(=O)OCC(=O)Nc2ccccc2Sc2ccccc2)cc1	KCNH2 3.1 block -79
COc1ccccc1CCC(=O)N(C)CC(=O)Nc1ccc(Cl)c(C(F)(F)F)c1	none
CN(CC(O)COC(c1ccccc1)c1ccccc1)C1CCCCC1 (centres undefined)	none
O=C(CN1C(=O)NC(c2ccccc2)(c2ccccc2)C1=O)NCc1cccs1	none
Cc1ccc(C(=O)N/C(=C/c2cccs2)C(=O)NCCCn2ccnc2)cc1	KCNH2 WT inh -209.4, KCNH2 3.1 block -81.5
